The campaign covered roughly 5,500 compounds. About 2,000 (36%) were called active. Another 18% or so got no clear call; they are omitted. Rule as the data show it: active = normalized growth mostly below about 0.91 (no sharp cut-off); inconclusive = no clear call, values can overlap the other calls; inactive = mostly above about 0.92. The list shows a part of the results.
Assay: chemical genetic growth profiling, strain panel (AID 1159580);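 also: tested at 20 µM; growth read once vehicle control cultures reached saturation at 30 °C; 1 = growth at the plate median or of vehicle wells; lower values mean less growth of the strain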
Settings: S. cerevisiae deletion strains, growth OD
[1] = locus YDL101C, strain DUN1, hits give low values
[2] = locus YHR030C, strain SLT2, hits give low values

Measured: normalized growth

Cc1noc(C)c1-c1nc(-c2cc(C(F)(F)F)cc(C(F)(F)F)c2)no1
inactive: locus YAL013W, strain DEP1, hits give low values 1.02 | locus YBR229C, strain ROT2, hits give low values 1.01 | locus YCL061C, strain MRC1, hits give low values 0.992 | [1] 1.02 | locus YDL134C, strain PPH21, hits give low values 1.01 | locus YDR150W, strain NUM1, hits give low values 0.983 | locus YEL061C, strain CIN8, hits give low values 1.01 | locus YGR078C, strain PAC10, hits give low values 1.01 | [2] 1.03 | locus YHR087W, strain rtc3, hits give low values 1 | locus YJL187C, strain SWE1, hits give low values 1 | locus YJR043C, strain POL32, hits give low values 1 | locus YJR075W, strain HOC1, hits give low values 0.999 | locus YLR039C, strain RIC1, hits give low values 1.06 | locus YLR058C, strain SHM2 (second series), hits give low values 0.993 | locus YLR085C, strain ARP6, hits give low values 1.03 | locus YLR262C, strain YPT6, hits give low values 1.03 | locus YML094W, strain GIM5, hits give low values 1.07 | locus YMR219W, strain ESC1, hits give low values 0.998 | locus YMR263W, strain SAP30, hits give low values 0.981 | locus YMR307W, strain GAS1, hits give low values 0.99 | locus YNL128W, strain TEP1, hits give low values 1.02 | locus YNL153C, strain GIM3, hits give low values 1 | locus YNL298W, strain CLA4 (second series), hits give low values 1 | locus YNL322C, strain KRE1, hits give low values 1.01 | locus YNR030W, strain Alg12, hits give low values 1.03 | locus YPL055C, strain LGE1, hits give low values 1.05 | locus YPL241C, strain CIN2, hits give low values 1.01 | locus YPR135W, strain CTF4, hits give low values 1.07

Fc1cccc(Cl)c1CSc1n[nH]c(-c2cc(C(F)(F)F)cc(C(F)(F)F)c2)n1
inactive: locus YAR019C, strain CDC15, hits give low values 0.973 | locus YBL105C, strain PKC1, hits give low values 0.981 | locus YBR135W, strain CKS1, hits give low values 0.981 | locus YBR136W, strain MEC1, hits give low values 0.982 | locus YBR160W, strain CDC28, hits give low values 0.977 | locus YDL017W, strain CDC7, hits give low values 0.987 | locus YDL028C, strain MPS1, hits give low values 0.961 | [1] 0.986 | locus YDL108W, strain KIN28, hits give low values 0.97 | locus YDL132W, strain cdc53, hits give low values 0.975 | locus YDL214C, strain PRR2, hits give low values 0.916 | locus YDR052C, strain DBF4, hits give low values 0.994 | locus YDR054C, strain cdc34, hits give low values 0.973 | locus YDR226W, strain ADK1, hits give low values 0.971 | locus YDR477W, strain SNF1, hits give low values 0.891 | locus YER123W, strain YCK3, hits give low values 0.918 | locus YER133W, strain GLC7, hits give low values 0.939 | locus YFL009W, strain cdc4, hits give low values 0.961 | locus YFL029C, strain CAK1, hits give low values 0.973 | locus YFR003C, strain YPI1, hits give low values 0.977 | locus YFR019W, strain FAB1, hits give low values 0.913 | locus YFR028C, strain CDC14, hits give low values 0.973 | locus YGR040W, strain KSS1, hits give low values 0.898 | locus YGR052W, strain FMP48, hits give low values 0.925 | locus YGR092W, strain DBF2, hits give low values 0.914 | locus YHR079C, strain IRE1, hits give low values 0.836 | locus YHR082C, strain KSP1, hits give low values 0.871 | locus YHR205W, strain SCH9, hits give low values 0.821 | locus YIL147C, strain SLN1, hits give low values 0.98 | locus YJL095W, strain BCK1, hits give low values 0.79 | locus YJL128C, strain PBS2, hits give low values 0.957 | locus YJL157C, strain FAR1, hits give low values 0.926 | locus YJR016C, strain ILV3, hits give low values 0.981 | locus YJR066W, strain TOR1 (second series), hits give low values 0.918 | locus YJR066W, strain TOR1, hits give low values 0.873 | locus YKL048C, strain ELM1, hits give low values 0.974 | locus YKL067W, strain YNK1, hits give low values 0.916 | locus YKL101W, strain HSL1, hits give low values 0.889 | locus YKL193C, strain SDS22, hits give low values 0.975 | locus YKL203C, strain TOR2, hits give low values 1.01 | locus YLR133W, strain CKI1, hits give low values 0.902 | locus YLR403W, strain SFP1, hits give low values 0.926 | locus YML070W, strain DAK1, hits give low values 0.907 | locus YMR001C, strain CDC5, hits give low values 0.97 | locus YMR205C, strain PFK2 (second series), hits give low values 0.937 | locus YMR277W, strain FCP1, hits give low values 0.959 | locus YNL006W, strain LST8, hits give low values 0.983 | locus YNL020C, strain ARK1, hits give low values 0.905 | locus YNL161W, strain CBK1, hits give low values 0.976 | locus YNL183C, strain NPR1, hits give low values 0.933 | locus YNL207W, strain RIO2, hits give low values 0.978 | locus YNL222W, strain SSU72, hits give low values 0.965 | locus YNL307C, strain MCK1 (second series), hits give low values 0.744 | locus YOL078W, strain AVO1, hits give low values 0.976 | locus YOL136C, strain PFK27, hits give low values 0.878 | locus YOR061W, strain CKA2, hits give low values 0.911 | locus YOR119C, strain RIO1, hits give low values 0.943 | locus YOR231W, strain MKK1, hits give low values 0.846 | locus YOR329C, strain SCD5, hits give low values 0.983 | locus YPL031C, strain PHO85, hits give low values 0.896 | locus YPL153C, strain RAD53, hits give low values 0.894 | locus YPL204W, strain HRR25, hits give low values 0.868 | locus YPL209C, strain IPL1, hits give low values 0.979 | locus YPR025C, strain CCL1, hits give low values 0.981 | locus YPR106W, strain ISR1, hits give low values 0.97 | locus YPR111W, strain DBF20, hits give low values 0.945 | strain NNK1, hits give low values 0.96 | strain TSCII, hits give low values 0.972
active: [2] 0.372 | locus YLR113W, strain HOG1, hits give low values 0.773 | locus YPL256C, strain CLN2, hits give low values 0.811
